Laboratory results reported in PubChem BioAssay (NCATS).
“And” between values parts separate entries of the source, which are not always exact repeats. Identical values can stand only once. Records with an inconclusive call do not appear. The source made the active and inactive calls. Unless noted, the call rests on the fitted dose curve; in most records, active means well fitted curve in either direction with a large enough effect (not every such curve was filed as active); inconclusive means small, poorly fitted or top-dose-only effect, or another doubt; inactive means flat fitted curve, though single readings scatter.

Experiments:
[1] = AP1 Signaling Pathway (AID 357); conditions: ME-180 AP-1-bla reporter, EGF-induced, beta-lactamase ratio, 5 h; at 17.2 µM (top of the series);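 further: ME-180 reporter cells stimulated with EGF at its EC50 level; on the % scale 0 is the no-effect control and ±100 the full control effect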
Procedure, shortened: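 Titration-series screen for positive or negative modulators of EC50 EGF-induced signaling in ME-180 cells carrying an AP-1-driven beta-lactamase reporter. After 5 hours at 37 degrees Celsius, CCF4 460nm/530nm emission ratio gave %Activity; AC50 values derived.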

[2] = NFAT Signaling Pathway (AID 444); conditions: Jurkat NFAT-bla M1, carbachol, beta-lactamase ratio, 5 h; at 17.2 µM (top of the series);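 further: carbachol stimulus at about its EC50 of 1 µM final; on the % scale 0 is the no-effect control and ±100 the full control effect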
Procedure, shortened: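 Read-out: CCF4 FRET ratio (460 nm/530 nm) after 1 h RT dye loading, used for %activity and AC50 from titration series. Cells: Jurkat NFAT-β-lactamase/M1 line, treated with compound plus 1 uM carbachol for 5 h, 37 °C.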

[3] = Stat Signaling Pathway (AID 446); conditions: ME-180 (cervical carcinoma) SIE beta-lactamase reporter, IL-6 stimulated, 5 h; at 17.2 µM (top of the series);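 further: ME-180 cervical cancer cells given 40 pM IL-6 alongside compound; SIE-controlled beta-lactamase reporter measured as 460/530 nm FRET emission ratio; on the % scale 0 is the no-effect control and ±100 the full control effect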
Procedure, shortened: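 IL-6/STAT signaling read in ME-180 cells via an SIE beta-lactamase reporter. Stimulus was 40 pM IL-6 (its AC50) for 5 hrs, so both activation and inhibition register.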

[4] = biological target: Glucocorticoid receptor (Homo sapiens) (UniProt P04150); test: GR-GFP Redistribution (AID 450;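 active means compounds whose dose series gives a full or clear partial fitted curve of increased nuclear translocation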; further: potency means the concentration at half of the fitted maximal effect); conditions: U2OS GR-GFP nuclear translocation, laser cytometry, 2 h
[5] = Cell Viability - BJ (AID 421; calls by dose curve;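 further: potency means the concentration at half of the fitted maximal effect; cells exposed to compound for 40 hours at 37 °C before readout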); conditions: BJ fibroblast viability, qHTS
Procedure, shortened: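 Quantitative HTS: ATP depletion in BJ cells after 40 hr compound exposure in complete culture medium, detected with CellTiter-Glo; AC50 from standard Hill fits.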

[6] = Cell Viability - Jurkat (AID 426;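 active means dose-dependent loss of cell ATP signal giving a full or clear fitted curve, ranked by lower potency value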; further: potency means the concentration at half of the fitted maximal effect); conditions: qHTS
Procedure, shortened: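 Jurkat (Clone E6-1) cells, 5000/well in complete medium, exposed to compounds for 40 hr at 37C; intracellular ATP measured by CellTiter-Glo luminescence after 20 min at room temperature. AC50 from Hill fits.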

[7] = Cell Viability - Hek293 (AID 427;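 active means compounds whose dose-response curve shows a full or clear partial loss of cell viability, called from curve shape rather than a numeric limit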;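 further: potency means the concentration at half of the fitted maximal effect; cells exposed to compound for 40 hours at 37 °C before reading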); conditions: qHTS
Procedure, shortened: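 AC50 values derive from Hill-modelled concentration-response of ATP-based luminescence, normalized between DMSO-only and 100 uM tamoxifen controls. Cells were exposed in complete culture medium for 40 hr at 37 °C before detection.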

[8] = Cell Viability - HepG2 (AID 433; calls by dose curve;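 further: potency means the concentration at half of the fitted maximal effect; potency for ATP loss meaning cytotoxicity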); conditions: qHTS
Procedure, shortened: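 HepG2 cells, 1500 per well, treated 40 hr at 37 °C in complete medium; viability from intracellular ATP by CellTiter-Glo luminescence. Normalized to DMSO and 100 uM tamoxifen; AC50 from Hill fit of qHTS concentration-response.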

[9] = biological target: Mitogen-activated protein kinase 10 (Mus musculus) (UniProt Q61831); test: JNK3 AlphaScreen Assay (AID 530); conditions: JNK3 lysate, c-Jun phosphorylation; series mostly up to 25.6 µM;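 further: kinase came from lysate of stimulated human HepG2 cells; signal reports phosphorylation of biotinylated GST-cJun 1-79 at Ser73 with 10 µM ATP; on the % scale 0 is the no-effect control and ±100 the full control effect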
Procedure, shortened: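 Compound titrations were preincubated 15 minutes at room temperature with substrate, antibody and pre-activated JNK3-containing HepG2 lysate. Reactions were started with 10 uM ATP and stopped with EDTA-containing bead buffer for AlphaScreen detection.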

[10] = Cell Viability - N2a (AID 540; active means well fitted curve in the direction sought with a large enough effect; an effect the other way counts as inactive or inconclusive; further: potency means the concentration at half of the fitted maximal effect; nearly all actives have a fitted effect of over 45% in size); conditions: N2a mouse neuroblastoma cell viability; activity change, negative = cytotoxicity: at 92.2 µM (top of the series)
Procedure, shortened: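 Mouse neuroblastoma N2a cells, 1500/well, exposed to compounds 40 h at 37 °C in complete medium. Viability measured as cellular ATP by CellTiter-Glo luminescence; AC50 from Hill fits of concentration-response.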

[11] = Cell Viability - HUV-EC-C (AID 542; active means well fitted curve in the direction sought with a large enough effect; an effect the other way counts as inactive or inconclusive; further: potency means the concentration at half of the fitted maximal effect; nearly all actives have a fitted effect of over 35% in size); conditions: HUV-EC-C endothelial cell viability, qHTS; series mostly up to 92.2 µM
Procedure, shortened: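 HUV-EC-C human vascular endothelial cells, 1000/well, exposed to compound for 40 hr at 37 °C in complete medium. Intracellular ATP was read by CellTiter-Glo luminescence. AC50 came from Hill-equation fits of concentration-response data.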

[12] = Cell Viability - H-4-II-E (AID 543; active means well fitted curve in the direction sought with a large enough effect; an effect the other way counts as inactive or inconclusive; further: potency means the concentration at half of the fitted maximal effect; nearly all actives have a fitted effect of over 35% in size); conditions: H-4-II-E rat hepatoma viability; series mostly up to 92.2 µM
Procedure, shortened: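 Rat hepatoma H-4-II-E cells, 1500 per well, treated 40 h at 37 °C in complete medium. Cellular ATP read by CellTiter-Glo luminescence; AC50 from Hill fits of concentration-response.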

[13] = biological target: Glucocorticoid receptor (Homo sapiens) (UniProt P04150); test: GR-EFC Redistribution (AID 451; calls by dose curve; further: potency means the concentration at half of the fitted maximal effect); conditions: CHO-K1 GR-EFC translocation, beta-gal luminescence, 2 h
Procedure, shortened: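 Translocation of GR-ED fusion to nuclear EA restores b-gal, read by luminescence after 1 h room-temperature detection. Engineered CHO-K1 biosensor cells, 1,000/well, exposed 2 h at 37 C to titrations up to 46 uM final.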

[14] = biological target: Cytochrome P450 1A2 (Homo sapiens) (UniProt P05177); test: p450-cyp1a2 (AID 410; calls by dose curve;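 further: -100% = full effect of reference inhibitor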); conditions: recombinant CYP1A2, luciferin-ME demethylation, luminescence; series mostly up to 25.6 µM
Procedure, shortened: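 20nM CYP1A2 with 100uM Luciferin-ME (at Km) in 100mM KPO4; compound preincubated 10 min, NADPH regeneration added, 60 min at room temperature. Luciferin quantified by luminescence after detection reagent; normalized to 57 uM furafylline.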

Chain of Glucocorticoid receptor (Homo sapiens) (P04150 whole entry, looked up, the tested form may be a part): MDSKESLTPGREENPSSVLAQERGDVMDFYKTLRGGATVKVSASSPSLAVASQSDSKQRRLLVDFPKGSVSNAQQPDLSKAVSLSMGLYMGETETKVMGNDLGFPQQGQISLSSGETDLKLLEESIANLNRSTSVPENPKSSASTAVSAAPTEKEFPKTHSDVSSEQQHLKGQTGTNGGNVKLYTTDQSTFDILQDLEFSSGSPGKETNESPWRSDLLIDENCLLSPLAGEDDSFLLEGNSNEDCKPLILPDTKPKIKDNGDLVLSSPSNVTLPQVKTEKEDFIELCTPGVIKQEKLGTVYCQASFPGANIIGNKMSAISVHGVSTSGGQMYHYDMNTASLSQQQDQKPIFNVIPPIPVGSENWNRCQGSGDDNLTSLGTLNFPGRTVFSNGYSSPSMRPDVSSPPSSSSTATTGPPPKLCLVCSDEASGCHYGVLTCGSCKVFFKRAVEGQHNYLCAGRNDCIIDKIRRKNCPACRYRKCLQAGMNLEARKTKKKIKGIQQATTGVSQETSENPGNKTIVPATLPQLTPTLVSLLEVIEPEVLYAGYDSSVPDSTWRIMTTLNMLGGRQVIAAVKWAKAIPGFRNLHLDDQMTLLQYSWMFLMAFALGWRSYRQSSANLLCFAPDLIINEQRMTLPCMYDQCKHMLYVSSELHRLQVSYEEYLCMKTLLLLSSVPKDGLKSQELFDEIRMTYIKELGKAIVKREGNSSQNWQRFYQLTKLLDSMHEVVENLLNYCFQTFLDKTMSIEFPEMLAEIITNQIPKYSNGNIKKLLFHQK
Chain of Cytochrome P450 1A2 (Homo sapiens) (P05177 whole entry, looked up): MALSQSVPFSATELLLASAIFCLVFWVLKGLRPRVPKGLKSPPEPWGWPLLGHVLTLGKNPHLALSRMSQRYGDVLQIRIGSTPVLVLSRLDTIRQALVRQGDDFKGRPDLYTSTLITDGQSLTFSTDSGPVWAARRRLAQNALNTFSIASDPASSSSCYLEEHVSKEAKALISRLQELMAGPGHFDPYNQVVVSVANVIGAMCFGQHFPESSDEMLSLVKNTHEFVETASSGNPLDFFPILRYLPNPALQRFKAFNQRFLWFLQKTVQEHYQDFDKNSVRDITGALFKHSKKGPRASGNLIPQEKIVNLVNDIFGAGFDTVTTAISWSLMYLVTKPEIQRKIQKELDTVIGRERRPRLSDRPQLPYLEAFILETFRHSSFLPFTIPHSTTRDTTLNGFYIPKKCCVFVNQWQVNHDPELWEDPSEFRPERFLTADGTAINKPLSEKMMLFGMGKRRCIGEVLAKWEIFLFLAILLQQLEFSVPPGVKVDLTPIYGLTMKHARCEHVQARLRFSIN

CCN(CCCCOC(=O)c1ccc(OC)c(OC)c1)C(C)Cc1ccc(OC)cc1 (stereo not given)
inactive: activity change, negative = inhibition [1] -6.87% | activity, negative = inhibition [3] 1.95% | Potency [4] > 20.6 µM
active: activity change, negative = inhibition [2] -93.3%

Oc1c(Cl)cc(Cl)cc1Sc1cc(Cl)cc(Cl)c1O
active: Potency [6] 47.8 µM | Potency [7] 36.2 µM | Potency [8] 27.9 µM | activity change, negative = inhibition [2] -126% | activity, negative = inhibition [3] -99.1% | Potency [10] 31.6 µM | Potency [11] 20 µM | Potency [12] 31.6 µM
inactive: activity change, negative = inhibition [1] -12.3% | Potency [5] > 92 µM | Potency [4] > 20.6 µM | outcome [9]

CC1(C)O[C@@H]2C[C@H]3[C@@H]4C[C@H](F)C5=CC(=O)CC[C@]5(C)[C@H]4[C@@H](O)C[C@]3(C)[C@]2(C(=O)CO)O1
active: Potency [4] 0.00217 µM
inactive: activity change, negative = inhibition [1] -0.38% | activity change, negative = inhibition [2] 16.2% | activity, negative = inhibition [3] -6.53%

CCCC(=O)Nc1ccc(OCC(O)CNC(C)C)c(C(C)=O)c1 (stereo not given)
inactive: activity change, negative = inhibition [1] 0.101% | activity change, negative = inhibition [2] -15.3% | activity, negative = inhibition [3] 7.52% | Potency [4] > 20.6 µM

CC(C)N=C(N)/N=C(\N)Nc1ccc(Cl)cc1
inactive: activity change, negative = inhibition [1] -0.245% | activity change, negative = inhibition [2] -11% | activity, negative = inhibition [3] -2.15% | Potency [4] > 20.6 µM | Potency [13] > 20.6 µM | outcome [9]

CCC(C(=O)OCCN(CC)CC)c1ccccc1 (stereo not given)
inactive: activity change, negative = inhibition [1] 1.42% | activity, negative = inhibition [3] 2.13% | Potency [4] > 20.6 µM
active: activity change, negative = inhibition [2] -83.4%

NCCCC[C@H](N[C@@H](CCc1ccccc1)C(=O)O)C(=O)N1CCC[C@H]1C(=O)O
inactive: activity change, negative = inhibition [1] 3.25% | activity change, negative = inhibition [2] -2.99% | activity, negative = inhibition [3] 4.58% | Potency [4] > 20.6 µM | Potency [13] > 20.6 µM | outcome [9]

C[C@H]1C[C@H]2[C@@H]3CCC4=CC(=O)C=C[C@]4(C)[C@@]3(Cl)[C@@H](O)C[C@]2(C)[C@@]1(O)C(=O)CO
inactive: activity change, negative = inhibition [1] -9.37% | activity change, negative = inhibition [2] -6.95% | activity, negative = inhibition [3] -1.29%

CN(C(=O)CN(CCO)CC(=O)N(C)C(C)(C)Cc1ccccc1)C(C)(C)Cc1ccccc1
inactive: activity change, negative = inhibition [1] -21.6% | Potency [14] | activity change, negative = inhibition [2] -2.45% | Potency [4] > 20.6 µM | Potency [13] > 20.6 µM | outcome [9]

CC(C)(Oc1ccc(Cl)cc1)C(=O)O
inactive: activity change, negative = inhibition [1] -0.859% | activity change, negative = inhibition [2] 15.7% | activity, negative = inhibition [3] -4.02% | Potency [4] > 20.6 µM and > 46 µM | Potency [13] > 20.6 µM and > 46 µM | outcome [9]
